Reference: PubChem BioAssay (Tox21)
Inconclusive results are not listed. Activity calls are given as the source filed them. The call rests on the fitted dose curve; in most records, active means well fitted inhibition curve with a large enough effect in the repeat runs; inconclusive means weak or mixed curves, or effect the other way; inactive means no such curve, though single readings can be large or run the other way.

These molecules were tested against Nuclear receptor ROR-gamma (Homo sapiens) (UniProt P51449) (assay: qHTS assay to identify small molecule antagonists of the retinoid-related orphan receptor gamma (ROR-gamma) signaling pathway (AID 1159521; further: top concentration of the series differs between compounds; nearly all actives have a fitted effect of over 50% in size)). Conditions: Tet-on RORgamma CHO cells, RORE-luciferase, 16 h; series mostly up to 92.4 µM.
From the text: U.S. Tox21 Program National Center for Advancing Translational Sciences [NCATS] NIH Chemical Genomics Center [NCGC] U.S. Environmental Protection Agency [EPA] National Institutes of Environmental Health Sciences [NIEHS] National Toxicology Program [NTP] U.S. Food and Drug Administration [FDA] Tox21 Assay Overview: Nuclear steroid hormone receptors are involved in many biological processes including inflammatory responses, cell proliferation, and apoptosis. Environmental factors or compounds disrupting these nuclear receptor pathways and gene expression may promote susceptibility to immunotoxicants and autoimmune diseases. One important group of these expression factors are the retinoid-related orphan receptors. To assess compounds that may interfere with the retinoid-related orphan receptor gamma (ROR-gamma) transcription factor, a cell-based luciferase assay was used. The CHO cell-based assay utilizes a TET-inducible ROR expression factor and ROR response element-LUC reporter gene. Reporter gene activity was induced using Doxycycline Hyclate and measured after 16 hr incubation. Tet-on ROR gamma CHO cells were used to screen against the Tox21 10K compound library for ROR gamma antagonists by quantification of decreased reporter gene activity in terms of decreased luminescence.
Tox21 Assay Protocol Summary: Tet-on ROR gamma CHO cells were dispensed at 1,000 cells in 4 uL of culture medium per well into white wall/solid bottom 1536-well plates using a Multidrop Combi (Thermo Scientific, Waltham, MA) dispenser. Following incubation at 37 C and 5% CO2 for 4 hr, 23 nL of compounds dissolved in DMSO, positive controls or DMSO only were transferred by a Pintool station (Kalypsys, San Diego, CA) and after 2 hr incubation at 37 C, one ul of 1 uM (final concentration) of Doxycycline Hyclate was added to all the wells by using a Flying Reagent Dispenser (FRD) (Aurora Discovery, San Diego, CA). After 16 hr incubation at 37 C and 5% CO2, 5 uL of ONE-Glo reagent (Promega Corporation, Madison, WI) was added to each assay plate using FRD. After 30 min incubation at room temperature, luminescence was quantified on a ViewLux plate reader (Perkin Elmer, Waltham, MA).

SMILES | outcome
C[C@H](N)[C@H](O)c1cccc(O)c1 | inactive
CCN(C)C(=O)Oc1cccc([C@H](C)N(C)C)c1 | inactive
CC(=O)NCc1c(I)c(NC(C)=O)c(I)c(C(=O)O)c1I | inactive
COC(=O)CCc1ccc(OCC(O)CNC(C)C)cc1 (stereo not given) | inactive
CCN(CC)CC(=O)Nc1c(C)cccc1C | inactive
CCOC(=O)c1ncn2c1CN(C)C(=O)c1cc(F)ccc1-2 | inactive
COc1nccnc1NS(=O)(=O)c1ccc(N)cc1 | inactive
Cc1cc(Cl)c(C)cc1Cl | inactive
C=C(C)C1CCC(C)(O)CC1 (stereo not given) | inactive
NCCS | inactive
COCCc1ccc(OCC2CO2)cc1 (stereo not given) | inactive
Cc1cccc(OCC(O)CNC(C)(C)C)c1C (stereo not given) | inactive
CC(C)CC(C)CC(C)CC(C)COC(=O)c1ccccc1C(=O)OCC(C)CC(C)CC(C)CC(C)C (stereo not given) | inactive
COc1cc2c(cc1OC)[C@@H]1CC(=O)[C@@H](CC(C)C)CN1CC2 | inactive
Nc1ncnc(Nc2ccccc2)n1 | inactive
O=C1c2ccccc2C(=O)C1c1ccccc1 | inactive
C[C@@H]1O[C@@H](O[C@@H]2[C@@H](O)[C@H](OCCc3ccc(O)c(O)c3)O[C@H](CO[C@@H]3O[C@H](CO)[C@@H](O)[C@H](O)[C@H]3O)[C@H]2OC(=O)/C=C/c2ccc(O)c(O)c2)[C@H](O)[C@H](O)[C@H]1O | inactive
CCCCCCCCC(=O)Cl | inactive
Cc1c(I)c(=O)n(-c2ccccc2)n1C | inactive
O=C(O)CCSSCCC(=O)O | inactive

SMILES | outcome
CCOCCOCCOCC | inactive
CN(C)c1ccc(C=O)cc1 | inactive
Cc1ccsc1/C=C/C1=NCCCN1C | inactive
CCC(C=O)CC | inactive
CCCCCCCCC1CCC(=O)O1 (stereo not given) | inactive
O=C1CCCC(=O)O1 | inactive
C[Si](C)(C)C | inactive
N[C@@H](CCC(=O)Nc1ccc([N+](=O)[O-])cc1)C(=O)O | inactive
C#CC(C)N(C)C(=O)Nc1ccc(Cl)cc1 (stereo not given) | inactive
CCc1ccc(C=O)cc1 | inactive
CCN1CCc2nc(N)oc2CC1 | inactive
Cc1ccccc1N=O | inactive
COc1ccc(OC)c(Cl)c1 | inactive
Cc1ccc2ccc(Cl)cc2n1 | inactive
CC(CN)CC(C)(C)CCN (stereo not given) | inactive
CCCCN | inactive
C=CC(OCC)OCC | inactive
O=S(=O)(O)CCN1CCN(CCO)CC1 | inactive
NS(=O)(=O)c1cc2c(cc1Cl)CN(C1CCCCC1)C2=O | inactive
CC(C)OC(=O)CCCCC(=O)OC(C)C | inactive
